# According to paper PMC7826789 (International Journal of Molecular Sciences, 2021):
# Test system: VRK2
# Details: Compound Concentration (nM):1000
# 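Also: KINOMEscan scanMAX binding as percent activity remaining versus control; lower means stronger binding.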
row,SMILES,Percent Control
1,Cl.O=C(Nc1ccc(Oc2ccc3[nH]c(NC(=O)c4ccccc4)nc3c2)cc1)Nc1cc(C(F)(F)F)ccc1F [GW709042A],100%
2,NS(=O)(=O)c1ccc(N/N=C2\C(=O)Nc3ccc(C(=O)NCCc4c[nH]cn4)cc32)cc1 [GW300660X],100%
3,CN1CCN(C(=O)c2ccc(NC(=O)Nc3ccc(N(C)c4ccnc(Nc5ccc(CS(C)(=O)=O)cc5)n4)cc3)cc2)CC1.Cl [GW830263A],93%
4,CN(C)CCNC(=O)Nc1ccc(N(C)c2ccnc(Nc3ccc(CS(C)(=O)=O)cc3)n2)cc1.Cl [GW830900A],100%
5,COc1cc(C)c(N(C)C(=O)CN(C)C)cc1Nc1nc(Nc2cccc(F)c2C(N)=O)c2cc[nH]c2n1 [GSK2219385],62%
6,CCS(=O)(=O)c1ccc(OC)c(Nc2ncc(-c3cccc(F)c3)o2)c1 [GW621970X],93%
7,Cc1cc(O)cc(C)c1/C=C/c1cncc(C(N)=O)c1 [GW435821X],100%
8,COc1ccc(COc2ccc(Cc3cnc(N)nc3N)cc2OC)cc1 [GW632580X],81%
9,COc1cc(/C=N/Nc2ncnc3[nH]ncc23)ccc1O [GW578748X],100%
10,NS(=O)(=O)c1ccc(N/N=C2\C(=O)Nc3ccc(Cl)cc32)cc1 [GW280670X],100%
11,CN(C)c1cc2c(Nc3ccc4c(cnn4Cc4ccccc4)c3)ncnc2cn1 [GW282974X],81%
12,COc1cc(C=NNc2ncnc3c2cnn3-c2ccccc2)ccc1O [GW513184X],100%
13,CC(C)COC(=O)c1ccc2c(c1)/C(=C/Nc1ccc(S(N)(=O)=O)cc1)C(=O)N2 [GW416981X],100%
14,C[C@@H](Oc1cc(-n2cnc3ccc(OC4CCN(C)CC4)cc32)sc1C(N)=O)c1ccccc1Cl [GSK579289A],95%
15,COC(=O)Nc1nc2ccc(Oc3ccc(NC(=O)Nc4cc(C(F)(F)F)ccc4F)cc3)cc2s1.Cl [GW693917A],73%
16,O=C1Nc2ccc(C(=O)c3ccco3)cc2C1=Cc1cc(Cl)c(O)c(Cl)c1 [GW406108X],74%
17,Cl.O=S1CCN(Cc2ccc(-c3ccc4ncnc(Nc5ccc(OCc6ccccc6)c(F)c5)c4c3)o2)CC1 [GW576924A],100%
18,CC1=C(C(=O)Nc2ccc3[nH]ncc3c2)C(c2ccc(Cl)c(Cl)c2)CC(=O)N1 (stereo not shown) [GSK299115A],72%
19,O=C(Nc1n[nH]c2nc(-c3ccc(O)cc3)c(Br)cc12)C1CC1 [SB-725317],100%
20,COc1ccc2cc(-c3c(-c4ccncc4)nc(-c4ccc(S(C)(=O)=O)cc4C)n3C)ccc2c1 [SB-633825],58%
21,COc1cc2ncnc(Nc3ccc4c(cnn4Cc4ccccc4)c3)c2cc1OC.Cl [GW282449A],100%
22,Cl.c1ccc(Cc2nc3ccc(Nc4ncnc5ccccc45)cc3[nH]2)cc1 [GR269666A],100%
23,NS(=O)(=O)c1ccc(N/N=C2\C(=O)Nc3ccc(-c4cnco4)cc32)cc1 [GW276655],89%
24,COc1ccc2[nH]c3c4[nH]c5ccc(OC)cc5c4c4c(c3c2c1)C(=O)NC4=O [GW296115X],98%
25,CCc1ccc(Oc2nccc(-c3c(-c4ccc(F)cc4)ncn3C3CCNCC3)n2)cc1 [SB-242719],69%
26,CC1=C(C(=O)Nc2ccc3[nH]ncc3c2)C(c2ccc3ccccc3c2)CC(=O)N1 (stereo not shown) [GSK270822A],36%
27,NS(=O)(=O)c1ccc(Nc2ncc(-c3ccccc3)o2)cc1 [GW572399X],100%
28,C/C(Nc1ccc(S(N)(=O)=O)cc1)=C1/C(=O)Nc2ccccc21 [GW335962X],80%
